This note sets out measurements from PubChem BioAssay (NCI).

Values joined by “and” are separate entries in the source; they are usually repeats but may differ in a detail not shown here. Identical values can stand only once. Compounds without any hit were thinned out: in the full panel of roughly 83,000, 20% have a hit.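 96-well plates, one dose, 48 hours. Percent growth reported; active if below 10.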 Unmarked numbers belong to inactive results. Active and inactive are the calls of the source.

The experiment relates to BT-549 breast. Nature of the experiment: NCI-60 one-dose screen, 48 h (100 = growth as untreated, 0 = no growth, -100 = all killed). As to conditions: 10 µM unless noted.
Consider `O=C(CSc1nnc(-c2ccc(-c3nc4ccc(Cl)cc4[nH]3)cc2)o1)Nc1ccc(Cl)cc1`, for which the growth was -9.75% (active).

As to `COc1ccc(-n2c(NC(=O)N3CCN(C)CC3)c(C#N)c3ccccc32)cc1`, the growth was 57.7%.

Consider `N#Cc1c(NC(=O)N2CCOCC2)n(-c2ccc(OC(F)(F)F)cc2)c2cc(F)ccc12`, for which the growth is 139%.

As for `COc1ccc(-c2nc3ccccc3n2CC(=O)N=Nc2c(O)[nH]c3ccc(Br)cc23)cc1`, the growth was 53.3%.

With `O=C1Nc2ccccc2/C1=C/C(=O)c1cc2ccccc2oc1=O`, the growth is 111%.

Regarding `COc1sc(/C=N/NC(=O)c2[nH]c3ccc(Br)cc3c2-c2ccccc2)cc1Br`, the growth was -29.1% (active).

For `CSc1ccc(OCc2nc3ccccc3n2-c2cccc(NS(C)(=O)=O)c2)cc1`, the growth is 131% and 105%.

In the case of `O=C(NNC(=O)c1ccc(OCc2nc3ccc(Cl)cc3[nH]2)cc1)Nc1ccc(Cl)c(Cl)c1`, the growth is 119%.

As to `COc1cc(C2CC(c3ccc(F)cc3)=Nc3c(N)nc(N)nc3N2)ccc1Oc1nc(Nc2ccc(F)cc2)nc(N(C)C)n1` (stereo not drawn), the growth is 51.3%.

In the case of `NC1(c2ccc(-c3ccc4ncnc(NCc5ccccc5)c4c3)cn2)COC1`, the growth was 109% and 106%.

For `C#CCN(C)CCCOc1ccc(N(CC)C(=O)c2cc(C(C)C)c(O)cc2O)cc1Cl`, the growth is -8.72% (active).

On to `C#CCCCNCCNc1ccnc2cc(Cl)ccc12`, for which the growth was 66.5%.

Take `COc1cc(CNC(=O)C[C@H](C)CCC=C(C)C)ccc1OCc1cn(-c2ccccc2F)nn1`: the growth is 71%.

In the case of `CCOc1ccccc1NC(=O)N/C(N)=N/c1nc2ccccc2s1`, the growth is 23.1%.

Regarding `N#CC1=C(c2cccs2)Nc2c(c(-c3ccccc3)nn2-c2ccccc2)C12C(=O)Nc1ccc(Br)cc12` (stereo not drawn), the growth is -68.4% (active).

Turning to `COc1cc(CNC(=O)C[C@H](C)CCC=C(C)C)ccc1OCc1cn(-c2ccc(Cl)c(Cl)c2)nn1`, the growth was 71.7%.

On to `CN1C(=O)/C(=C\C(=O)c2cc3ccccc3oc2=O)c2ccccc21`, for which the growth was 27.8%.

`COc1ccc(Nc2nnc(-c3c[nH]c4ccccc34)o2)cc1`: the growth is 77.8%.

For `Cc1ccc(C2CC(c3ccc(NC(=O)Nc4ccccc4)cc3)=NN2c2ccc(S(N)(=O)=O)cc2)cc1` (stereo not drawn), the growth is -79.6% (active).

`Cc1ccc(C(=O)Nc2cc(-n3cnc(F)c3)cc(C(F)(F)F)c2)cc1C#Cc1cnc2cccnn12`: the growth was 60.1%.

`CCCCCCCCc1ccc(C(=O)Nc2ccc(C)c(OP(=O)(O)O)c2)cc1`: the growth is 88.9%.

For the molecule `C=CCn1c(O)c(N=Nc2nc(-c3cc4ccccc4oc3=O)cs2)c2ccccc21`, the growth is 67.3%.

As for `FC(F)(F)c1cc2c(Cl)ncnc2n1CCN1CCOCC1`, the growth is 60.6%.

As for `C/C(=N\Nc1ccc(C(=O)O)cc1)c1cnn(-c2cc(=O)[nH]c3ccc(C)cc23)c1C`, the growth is 88.4%.

Take `CCN1CCN(Cc2ccc(C(=O)Nc3cccc(Nc4ccc5c(OC)cccc5n4)c3)cc2C(F)(F)F)CC1`: the growth was -94% (active).

Take `Nc1nn2c(-c3cc4cc(Br)ccc4oc3=O)ccnc2c1N=Nc1ccccc1`: the growth is -45.3% (active).

As for `Cc1cccc(-c2ccccc2Oc2ccc3nnc(Cl)n3n2)c1`, the growth was 99.8%.

Regarding `Cc1ccc(/C=C/C(=O)c2ccc(S(=O)(=O)NCCNc3nc(N(C)C)nc(N4CCOCC4)n3)cc2)cc1`, the growth is 97.3%.

As to `C#CCN(C)CCCOc1ccc(N(C)C(=O)c2cc(C(C)C)c(O)cc2O)cc1Cl`, the growth is 9.45% (active).

`Cc1ccc(C(=O)C[n+]2cccc3c4ccccc4ccc32)cc1`: the growth was 20.8%.

On to `COc1ccc(NC(=O)N/N=C/c2c[nH]c3ccccc23)cc1`, for which the growth was 19.1%.

On to `O=C(CSc1nc2ccccc2c(=O)[nH]1)NNC(=O)c1ccccc1Cl`, for which the growth is 160%.

As for `CC[C@]12C=CCN3CC[C@]4(C(=C(C(=O)OC)C1)Nc1cc(OC)c([C@@H]5[C@H]6O[C@H]6[C@@]6(CC)CC(C(=O)OC)=C7Nc8cc(O)ccc8[C@@]78CCN5[C@@H]68)cc14)[C@@H]32`, the growth is -29% (active).

In the case of `O=C(Cc1c(-c2ccccc2[N+](=O)[O-])n(-c2ncnc3c2c(-c2ccccc2)c(-c2ccccc2)n3Cc2ccccc2)[nH]c1=O)c1ccc(Cl)c(Cl)c1`, the growth was -17.2% (active).

Turning to `COc1ccc2[nH]c(O)c(N=Nc3nc(-c4ccc(Cl)cc4)cs3)c2c1`, the growth is 25.9%.

With `O=C(CSc1nnc(-c2ccc(-c3nc4ccccc4[nH]3)cc2)o1)Nc1ccccc1`, the growth is 98.7%.

As for `CN(C)CCOc1ccc(C(=O)C2[C@H](c3ccc(Cl)cc3)[C@@H](c3ccccc3)NC23C(=O)Nc2ccc(Cl)cc23)cc1` (stereo partly drawn), the growth is -97.6% (active).

As to `COc1cc(/C=C/C(=O)c2cnn(-c3cc(=O)[nH]c4ccc(Cl)cc34)c2C)cc(OC)c1OC`, the growth was -47% (active).
